# Experimental data from PubChem BioAssay (NCI).
# Compounds without any hit were thinned out: in the full panel of roughly 83,000, 20% have a hit.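 How to read the values: 0–100, growth inhibition (40 = 60% inhibited); 0, no net growth; -100 to 0, cell death (-40 = 40% of starting cells died; -100 = all dead).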 Unmarked numbers belong to inactive results. Activity calls are given as the source filed them. How the source made its calls: active means growth percent below 10; inactive means the rest.
# What was measured:
# Assay in all cases: NCI-60 one-dose screen, 48 h (100 = growth as untreated, 0 = no growth, -100 = all killed)
# NCI-H23 lung = conditions: 10 µM unless noted
# NCI-H226 lung = conditions: 10 µM unless noted
# NCI-H322M lung = conditions: 10 µM unless noted
# HOP-62 NSCLC = conditions: 10 µM unless noted
# NCI-H460 lung = conditions: 10 µM unless noted
# HOP-92 NSCLC = conditions: 10 µM unless noted
# NCI-H522 lung = conditions: 10 µM unless noted
# A549/ATCC NSCLC = conditions: 10 µM unless noted
# 786-0 renal = conditions: 10 µM unless noted
# COLO 205 colon = conditions: 10 µM unless noted
# DU-145 prostate = conditions: 10 µM unless noted
# K-562 leukemia = conditions: 10 µM unless noted
# MALME-3M melanoma = conditions: 10 µM unless noted
# MDA-MB-231 breast = conditions: 10 µM unless noted
# RXF 393 renal = conditions: 10 µM unless noted
# SF-268 CNS = conditions: 10 µM unless noted
# SF-295 CNS = conditions: 10 µM unless noted
# SF-539 CNS = conditions: 10 µM unless noted
# UACC-257 melanoma = conditions: 10 µM
# M14 melanoma = conditions: 10 µM unless noted
SMILES,growth (NCI-H23 lung),growth (NCI-H226 lung),growth (NCI-H322M lung),growth (HOP-62 NSCLC),growth (NCI-H460 lung),growth (HOP-92 NSCLC),growth (NCI-H522 lung),growth (A549/ATCC NSCLC),growth (786-0 renal),growth (COLO 205 colon),growth (DU-145 prostate),growth (K-562 leukemia),growth (MALME-3M melanoma),growth (MDA-MB-231 breast),growth (RXF 393 renal),growth (SF-268 CNS),growth (SF-295 CNS),growth (SF-539 CNS),growth (UACC-257 melanoma) [%],growth (M14 melanoma)
COc1cccc(C2CC(=O)Nc3c2c(C)nn3-c2nc3ccccc3[nH]2)c1OC (stereo not given),50.5%,55.1%,60%,57.4%,50.2%,85.4%,87.8%,34.4%,91.7%,98.1%,76.5%,40.9%,52.3%,82.1%,64.2%,76.4%,7.64% (active),99.7%,79.1,65.4%
CCOC(=O)C1=C(CSC(=S)N(C2CCCCC2)C2CCCCC2)N(C)C(=O)NC1c1ccccc1 (stereo not given),76.5%,58.8%,91.9%,63.1%,12.7%,69%,58.1%,47.2%,48.6%,60.6%,46.8%,35.2%,71.8%,62.9%,43.6%,49%,39.9%,71.6%,61.4,56.9%
COc1ccc(NC(=O)c2cc3ccccc3nc2Nc2cc(OC)c(OC)c(OC)c2)cc1,59.6%,54.5%,90.2%,84.1%,50.3%,54.7%,57.2%,50.4%,58%,76.7%,66.3%,50.6%,132%,54.1%,60.5%,66.6%,65.5%,68.3%,83.6,55.1%
Cc1nc2sccn2c1-c1csc(Nc2ccccc2Cl)n1,38.2%,57.7%,64.4%,54.2%,35.3%,60.9%,41.9%,34.4%,55.3%,41.6%,68.2%,12.5%,56.2%,66.5%,67.2%,71.3%,36.2%,52%,46,36.9%
COc1cc(OC)c(C(=O)/C=C/c2cccc(C#N)c2)c(OC)c1,-7.14% (active),3.93% (active),-1.49% (active),-9.93% (active),0.36% (active),-5.88% (active),-25.9% (active),2.27% (active),9.74% (active),-6.79% (active),15.3%,13.7%,35.4%,17.1%,-3.8% (active),13.5%,1.75% (active),-7.41% (active),32.2,6.71% (active)
Clc1ccc2c(c1)NC1(CCSc3ccccc31)n1nccc1-2 (stereo not given),98.5%,92.5%,95.1%,112%,103%,91.6%,89.7%,90%,96.9%,114%,103%,97.4%,85.8%,98.1%,119%,94.8%,97.4%,92.4%,97.4,96.6%
COC1=CC(c2ccc[nH]2)=N/C1=C\c1[nH]c(C)c(C(=O)CCC(=O)Oc2ccc3c(c2)CCC2C3CC[C@]3(C)[C@@H](O)CC[C@@H]23)c1C (stereo not given in full),18.4%,15.5%,42.7%,12.4%,1.58% (active),-45.2% (active),-58.9% (active),-10.9% (active),-46.3% (active),31.5%,0.722% (active),-18% (active),9.7% (active),-64.2% (active),-6.4% (active),3.8% (active),20.3%,-18.9% (active),82.4,-50.8% (active)
CCCCCCCCCCCCCCCCC(Br)C(=O)O (stereo not given),110%,95.5%,115%,92.4%,108%,120%,80.4%,103%,111%,119%,116%,86.1%,98.3%,115%,105%,112%,93.8%,86.4%,110,101%
Clc1ccc(/C=C/c2nc(N3CCOCC3)c3nc(Cl)c(Cl)cc3n2)cc1,92.2%,106%,111%,110%,105%,94.1%,95.5%,107%,92.2%,102%,103%,79.3%,113%,110%,117%,97.3%,91.9%,98.6%,106,96.4%
CCOC(=O)C(Cc1ccccc1)n1c(O)c(C=Nc2ccc(C(=O)OCCN(CC)CC)cc2)sc1=O (stereo not given),102%,96.7%,94.4%,103%,99.3%,84.2%,85.7%,74.4%,90.8%,95.5%,106%,89.3%,90.1%,89.3%,84.7%,97.2%,104%,86.5%,77.4,-36.1% (active)
COc1ccc(-c2nc(-c3ccccc3)c(-c3ccccc3)n2C2CC2)cc1OC1CCCCC1,72.6%,94%,80.4%,85%,30.9%,90.2%,64.2%,53.3%,74%,79.9%,73.2%,31.4%,76.5%,61.2%,73.7%,56.3%,54.8%,81%,85.1,76.7%
COc1cccc(NC(=O)c2sc3nc4c(cc3c2N)CCCC4)c1,32.3%,57.2%,38.9%,27.7%,12%,43.6%,4.31% (active),17.4%,34.3%,49.2%,13%,12.2%,17%,51.9%,7.62% (active),49.5%,35.4%,-12.8% (active),64.5,16.6%
CCOC(=O)C1=C(C)NC(=O)NC1c1ccc(OCC(=O)N/N=C/c2ccc(Cl)cc2)cc1 (stereo not given),105%,95.8%,87.5%,89.9%,101%,90.1%,81.2%,77%,97.6%,105%,106%,94.9%,101%,98.7%,95.6%,95.1%,99.5%,91.3%,68.7,94.6%
O=C(Nc1ccc(OCc2nnc(-c3ccc(Cl)cc3)o2)c(F)c1)Nc1ccc(Cl)c(Cl)c1,47.3%,78.7%,54.7%,47.5%,29.2%,59%,40.4%,32.2%,90%,70.3%,34.4%,67.3%,33.4%,26.3%,50.7%,53.3%,62.5%,45%,74.4,61.5%
Nc1c(C(=O)Nc2cccc(C(F)(F)F)c2)sc2nc3c(cc12)CCCCC3,3.46% (active),11.3%,-5.26% (active),3.07% (active),10.3%,17.5%,20%,-18.4% (active),-62.8% (active),65.1%,44.1%,36.9%,-20.4% (active),-29.5% (active),-20.7% (active),25.8%,11.7%,-63.3% (active),18.6,49.6%
C=CCN=C1NC(=O)/C(=C/c2cc(C(C)(C)C)c(O)c(C(C)(C)C)c2)S1,90.2%,97.7%,87.9%,77.2%,72.8%,82.2%,44.5%,63.4%,66.1%,81.3%,84%,30.8%,75.4%,86.8%,62.4%,82%,69.3%,87.6%,93,52.4%
